Laboratory results reported in ChEMBL document CHEMBL3988442, “University of Dundee, Small-Polar-MMV Screening Library” (2021).
The campaign covered roughly 38,000 compounds. About 1,200 (3.2%) showed an effect of 50% or more. The median lay at about -58%. The entries come from a sample that favours strong results as a whole.

Tested on: Plasmodium falciparum
Test: Calibr Malaria Delayed Death Assay SOP
Type: functional, organism-based
Parameters: scale not given: in the data most compounds retested in dose-response had high values
Conditions: concentration 4.99e-06 (unit not given; other assays of the set use mol/L)

Question: Cc1nnc(C(NS(=O)(=O)c2cc(F)c(C)cc2F)C(C)C)[nH]1 (centres undefined) was tested. Which “Percent Effect” value did it give?
Answer: Its value is -26.37%.

Question: How did the “Percent Effect” value turn out when CCc1nc(CN2CCCC2C(=O)NC)cs1 (centres undefined) was run?
Answer: The value was -71.78%.

Question: CCCc1n[nH]c(C2CN(C(=O)CCn3ccccc3=O)CCO2)n1 (centres undefined) was tested. Which “Percent Effect” value did it give?
Answer: The value was -67.64%.

Question: CNS(=O)(=O)c1cccc(C(C)NCc2ccsc2)c1 (centres undefined) was tested. Which “Percent Effect” value did it give?
Answer: The value was 66.25%.

Question: O=C(NCc1ncc[nH]1)c1c(F)cccc1I was tested. Which “Percent Effect” value did it give?
Answer: The value was -135.9%.

Question: With COc1ccc(N2CCN(Cc3noc(CC(C)C)n3)C(C)C2=O)cc1 (centres undefined) as the compound, how does the “Percent Effect” value read?
Answer: Its value is -89.75%.

Question: Which “Percent Effect” value does the source give for COc1ccc(CCC(=O)NCc2cc(C)on2)cc1 here?
Answer: Its value is -56.8%.

Question: O=C(CCN1CCCC(CO)(CC2CC2)C1)NCc1cccc(Cl)c1 (centres undefined) was tested. Which “Percent Effect” value did it give?
Answer: Its value is 79.46%.

Question: With CC1c2ncc(Cn3cccn3)n2CCN1Cc1ccccn1.O=C(O)C(F)(F)F.O=C(O)C(F)(F)F (centres undefined) as the compound, how does the “Percent Effect” value read?
Answer: The value was -97.72%.

Question: For CC(C)Oc1ncnc2c1CCN(Cc1ccc(F)cc1)CC2.O=C(O)C(F)(F)F, which “Percent Effect” value is on record?
Answer: The value was 69.87%.

Question: How did the “Percent Effect” value turn out when CCc1nc(C2CCCN2Cc2cnc(C)cn2)no1 (centres undefined) was run?
Answer: Its value is -15.63%.

Question: Which “Percent Effect” value does the source give for CCOc1ccccc1N(C)Cc1nccn1C here?
Answer: Its value is 20.26%.

Question: With CN(C)c1nc(NCCc2cnccn2)ncc1F as the compound, how does the “Percent Effect” value read?
Answer: The value was -28.24%.

Question: For CC(C)(C(=O)NCC1CCN(Cc2ncc[nH]2)C1)c1ccccc1 (centres undefined), which “Percent Effect” value is on record?
Answer: The value was -18.61%.

Question: Which “Percent Effect” value does the source give for O=C(O)C(F)(F)F.O=C(O)C(F)(F)F.O=S1(=O)c2ccccc2C2(CCN(Cc3cccnc3)C2)N1CC1CC1 (centres undefined) here?
Answer: The value was -8.635%.

Question: Cc1cnn(Cc2ccc(NC(=O)N3CCCC3)cc2)c1 was tested. Which “Percent Effect” value did it give?
Answer: Its value is -108.6%.

Question: How did the “Percent Effect” value turn out when Cc1nn(CCCNC(=O)C2CCN(S(C)(=O)=O)CC2)cc1Cl was run?
Answer: Its value is -83.52%.

Question: For NC(=O)N1CCC2(CCN(Cc3ccccn3)C2=O)C1.O=C(O)C(F)(F)F (centres undefined), which “Percent Effect” value is on record?
Answer: The value was -110.7%.

Question: Which “Percent Effect” value does the source give for CC(Nc1nc(-c2ccncc2)nc2c1CCNC2)c1ccccc1 (centres undefined) here?
Answer: The value was 70.67%.

Question: With Cn1cc(CNCC(c2ccc(Cl)cc2)n2cccn2)cn1 (centres undefined) as the compound, how does the “Percent Effect” value read?
Answer: Its value is 16.07%.

Question: Which “Percent Effect” value does the source give for CSc1ncnc(NCc2ccccc2F)c1C#N here?
Answer: Its value is -23.93%.

Question: How did the “Percent Effect” value turn out when Nc1ccc(C(=O)N2C[C@@H]3CC[C@H](C2)N(Cc2ccccc2)C3)cn1 was run?
Answer: Its value is -23.45%.

Question: Cc1cccc(CNCC2COC3(CCCC3)O2)c1C (centres undefined) was tested. Which “Percent Effect” value did it give?
Answer: Its value is -41.87%.

Question: Which “Percent Effect” value does the source give for O=C(NCc1ccccn1)[C@H]1COC[C@H]2CN(CC3CC3)C[C@H]21.O=C(O)C(F)(F)F.O=C(O)C(F)(F)F here?
Answer: The value was -42.42%.

Question: Cc1nnc([C@@H]2CC[C@@H]3[C@@H](CCN3C3CCC3)O2)o1 was tested. Which “Percent Effect” value did it give?
Answer: The value was -20.01%.

Question: Cn1cc(CN2C[C@@H]3COC[C@]3(COCC3CC3)C2)cn1.O=C(O)C(F)(F)F was tested. Which “Percent Effect” value did it give?
Answer: Its value is -16.85%.

Question: How did the “Percent Effect” value turn out when Fc1ccccc1OC1CCN(CCn2cc3ccccc3n2)CC1 was run?
Answer: The value was -71.75%.

Question: With CN(C)c1no[n+]([O-])c1-c1ccccc1 as the compound, how does the “Percent Effect” value read?
Answer: The value was -137.1%.

Question: How did the “Percent Effect” value turn out when CC(C)NC1CC2(CCNCC2)c2cc(F)ccc21.Cl.Cl (centres undefined) was run?
Answer: The value was 6.754%.

Question: With COCC1CC2(CCN(Cc3ccoc3)CC2)CN1Cc1ccccn1 (centres undefined) as the compound, how does the “Percent Effect” value read?
Answer: Its value is 55.13%.

Question: Which “Percent Effect” value does the source give for OC(COc1ccccc1)CN1CCN(c2nccs2)CC1 (centres undefined) here?
Answer: Its value is -10.76%.

Question: FC(F)(F)c1ccnc(N2CCC(c3nccn3CC3CC3)CC2)n1 was tested. Which “Percent Effect” value did it give?
Answer: Its value is -11.94%.

Question: For CCS(=O)(=O)N1CCc2ccc(NC(=O)NC(C)(C)C)cc21, which “Percent Effect” value is on record?
Answer: Its value is -106.6%.

Question: Which “Percent Effect” value does the source give for O=C(O)C(F)(F)F.c1cnc(NC2COC3(CCN(Cc4cccs4)CC3)C2)nc1 (centres undefined) here?
Answer: The value was -52.55%.

Question: For CCC[C@@H]1CN(C(=O)c2cc3ccccc3cc2O)C[C@H]1N(C)C, which “Percent Effect” value is on record?
Answer: The value was 51.44%.

Question: Which “Percent Effect” value does the source give for CN(C)C(=O)CN1CCO[C@H]2CN(Cc3cccc(F)c3)C[C@H]21 here?
Answer: The value was -27.48%.

Question: For Cc1nc(CN2CCCC23CCN(c2nc4ccccc4s2)CC3)co1, which “Percent Effect” value is on record?
Answer: Its value is 8.403%.

Question: With CCn1cc(CNC2CCN(c3c(F)cccc3F)C2)cn1 (centres undefined) as the compound, how does the “Percent Effect” value read?
Answer: Its value is -15.51%.

Question: For CCc1nnc(CN2CCCCC2Cn2cncn2)o1 (centres undefined), which “Percent Effect” value is on record?
Answer: The value was -69.23%.

Question: How did the “Percent Effect” value turn out when Cc1cnn(CC2CCCN2C(=O)c2n[nH]c3ccccc23)c1 (centres undefined) was run?
Answer: Its value is -56.22%.

Question: CCn1c(C)cc(C(=O)N2CCC(Nc3ccc(C)nn3)CC2)c1C was tested. Which “Percent Effect” value did it give?
Answer: The value was -49.09%.

Question: CCOC1CC2(CCN(CCO)CC2)c2ccc(C)cc21 (centres undefined) was tested. Which “Percent Effect” value did it give?
Answer: The value was 16.18%.

Question: For COCCN(Cc1cc(O)nc2ccccc12)C(=O)NC(C)C, which “Percent Effect” value is on record?
Answer: Its value is -37.53%.

Question: For Cc1ccccc1C1(CN)CCCCC1, which “Percent Effect” value is on record?
Answer: The value was 91.14%.

Question: CCc1ncc2c(n1)CN(c1nccc(C3CCCC3)n1)C2 was tested. Which “Percent Effect” value did it give?
Answer: Its value is -48.7%.

Question: For Cc1ccc2c(c1)C1(CCNCC1)CC2OCC1CC1 (centres undefined), which “Percent Effect” value is on record?
Answer: Its value is 44.42%.

Question: Which “Percent Effect” value does the source give for Cc1ccc2c(n1)N(CC(C)C)CCN(S(C)(=O)=O)C2.O=C(O)C(F)(F)F here?
Answer: The value was -91.42%.

Question: For Fc1cccc(N2CCCC3(CN(Cc4nccs4)CCO3)C2)c1.O=C(O)C(F)(F)F.O=C(O)C(F)(F)F (centres undefined), which “Percent Effect” value is on record?
Answer: Its value is -4.725%.

Question: Which “Percent Effect” value does the source give for O=C(O)C(F)(F)F.c1ccc(NC[C@@H]2CCC[C@@H]3CN(Cc4cc[nH]n4)C[C@@H]32)nc1 here?
Answer: Its value is -36.14%.

Question: Which “Percent Effect” value does the source give for O=S(=O)(NCC(c1ccsc1)N1CCCCCC1)c1cccs1 (centres undefined) here?
Answer: The value was 84.95%.

Question: Which “Percent Effect” value does the source give for O=C(NCCc1cc(F)ccc1F)NC(CO)c1ccccc1 (centres undefined) here?
Answer: The value was -122.1%.

Question: With Cc1cnc(C(=O)NCC(c2ccc(C)o2)N2CCOCC2)cn1 (centres undefined) as the compound, how does the “Percent Effect” value read?
Answer: Its value is -124.5%.

Question: With Oc1cccc(C2CN(c3nnc(C4CC4)s3)CCO2)c1 (centres undefined) as the compound, how does the “Percent Effect” value read?
Answer: The value was -92.75%.

Question: Which “Percent Effect” value does the source give for COCCC(=O)Nc1nc2c(OC)cc(F)cc2s1 here?
Answer: Its value is -96.38%.

Question: CC(O)(CN1CCC2(CC1)OCCO2)c1cccc(C(F)(F)F)c1 (centres undefined) was tested. Which “Percent Effect” value did it give?
Answer: The value was -10.61%.

Question: Which “Percent Effect” value does the source give for CCC[C@H]1CN(c2nc(CO)cs2)C[C@@H]1NC(=O)C1(COC)CC1 here?
Answer: The value was 71.28%.

Question: For CCc1cccc(N2CCC(NC(=O)c3ccco3)CC2)c1, which “Percent Effect” value is on record?
Answer: Its value is 59.23%.

Question: Which “Percent Effect” value does the source give for CC(C)C(C)NC(=O)Nc1cccc2c1CCN(S(C)(=O)=O)C2 (centres undefined) here?
Answer: Its value is -62.13%.

Question: How did the “Percent Effect” value turn out when Cc1cc(N2CCCC2)nc(N(C)CCO)c1C#N was run?
Answer: The value was -125.9%.
